TDP1 cell CPT: growth inhibition of DT40 Tdp1-/-;hTDP1 cells with camptothecin (screen for TDP1 inhibitors). actives 12% (n = 420,000). AID 686979. chicken DT40 Tdp1-/-;hTDP1 cells + 20 nM CPT, ATP luminescence, 48 h. Potency, µM (series often up to 46.2 µM), hits mostly inhibitors; note: nearly all actives have a fitted effect of over 55% in size
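Chicken DT40 Tdp1-/- cells complemented with human TDP1, 400 cells/well, exposed to compounds plus 20 nM camptothecin for at least 48 h at 37 C; viability read as ATP content by CellTiter-Glo luminescence.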
DT40 TDP1 no CPT: qHTS for Inhibitors of human tyrosyl-DNA phosphodiesterase 1 (TDP1): qHTS in cells in absence of CPT; DT40 Tdp1-/- hTDP1 cells, no CPT, ATP luminescence, 48 h; Potency, µM (titrated, usually from 46.2 µM), hits mostly inhibitors; actives 15% (n = 420,000); AID 686978, 2013; note: nearly all actives have a fitted effect of over 55% in size
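Seeded 400 DT40-hTDP1 cells/well (vehicle DMSO, no 20 nM CPT); pinned compounds; ≥48 hr at 37 °C; CellTiter-Glo luminescence as viability measure.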
IL-1B inflam inh: inflammasome signaling inhibition, IL-1 beta readout; THP-1 LPS/ATP IL-1B secretion, AlphaLISA, 16 h; stronger effect = lower value; activity change, % at 57.5 µM; actives 4.7% (n = 360,000); AID 743279; in the data active = activity change below about -50%; inconclusive = mostly about -30% to -49%
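THP-1 cells pretreated 1 hr with compounds (up to 57.5 uM final), then stimulated with LPS (250 ng/mL final) plus ATP (1.25 mM final); secreted IL-1B measured by AlphaLISA after 16 hr, decreased signal indicating inhibition.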
LDHA inh: blocks human lactate dehydrogenase A; purified LDHA, NADH/diaphorase-resazurin fluorescence; stronger effect = lower value; activity change, % (values are at about 110 or 230 µM); actives 0.15% (n = 480,000); AID 1347041; in the data active = activity change below about -30%; inconclusive = mostly about -25% to -30%
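Enzyme activity of human lactate dehydrogenase 5 (2 nM; 0.06 mM NADH, 0.2 mM pyruvate, 5 min, RT) is measured via a resazurin/diaphorase fluorescence readout of residual NADH.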
RORgamma inh: ROR gamma (mouse) transcription inhibition; P51450; Drosophila S2 Gal4-RORgamma UAS-luciferase reporter, 20 h; Potency, µM (series often up to 53.6 µM), hits mostly inhibitors; actives 5.4% (n = 310,000); note: nearly all actives have a fitted effect of over 60% in size
Target sequence (P51450 whole entry, looked up, the tested form may be a part): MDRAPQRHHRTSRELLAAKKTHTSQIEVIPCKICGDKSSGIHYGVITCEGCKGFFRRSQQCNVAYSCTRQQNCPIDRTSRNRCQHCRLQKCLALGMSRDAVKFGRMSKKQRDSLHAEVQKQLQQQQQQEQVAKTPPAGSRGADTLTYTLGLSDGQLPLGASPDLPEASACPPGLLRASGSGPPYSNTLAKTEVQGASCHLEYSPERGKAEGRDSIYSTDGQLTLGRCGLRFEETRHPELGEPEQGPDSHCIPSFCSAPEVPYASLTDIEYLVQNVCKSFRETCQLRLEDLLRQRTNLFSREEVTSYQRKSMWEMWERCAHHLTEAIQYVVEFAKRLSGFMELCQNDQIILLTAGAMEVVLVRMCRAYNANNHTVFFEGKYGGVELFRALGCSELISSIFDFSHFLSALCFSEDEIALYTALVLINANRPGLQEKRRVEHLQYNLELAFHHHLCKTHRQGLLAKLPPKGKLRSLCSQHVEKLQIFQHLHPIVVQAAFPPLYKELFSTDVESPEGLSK
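Schneider cells (Drosophila), stable Gal4 DBD–ROR gamma + UAS-luc; 1 hr cmpd preincubation; Cu2+ induction 700 uM final; 20 hr ambient; luminescence.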
Gal4-VP16 FLuc: Gal4-VP16 reporter inhibition counter-screen. Drosophila S2 Gal4-VP16 UAS-luciferase, luminescence, 20 h. Potency, µM (series often up to 53.6 µM), hits mostly inhibitors. actives 3.5% (n = 310,000);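 note: Gal4-VP16 expression switched on by copper sulfate through the metallothionein promoter; nearly all actives have a fitted effect of over 50% in size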
A number is an active result; . = inactive; ? = inconclusive; / = no result given; ! = not active in a repeat; [ ] = another dose, or the depositor's remark. This is a sample that favours compounds with a hit; in the whole collection about 18% have one here. Unless noted, calls come from the whole dose curve; as a rule, active = well fitted curve in the direction sought with a large enough effect; inconclusive = small, poorly fitted or top-dose-only effect, or another doubt; inactive = no such curve, though single readings can be large; an effect the other way counts as inactive or inconclusive.

SMILES | TDP1 cell CPT | DT40 TDP1 no CPT | IL-1B inflam inh | LDHA inh | RORgamma inh | Gal4-VP16 FLuc
COC(=O)c1ccc(CN(C)C(=O)C(C)(C)C)cc1 | / | / | / | . | / | /
CN(C)S(=O)(=O)c1ccc(NC(=S)NC(=O)c2cccs2)cc1 | ? | ? | . | . | 8.91µM | .
CCN(CC)c1c2c(c(C#N)c3nc4ccccc4n13)CCC2 | . | ? | . | . | . | .
COc1ccccc1Nc1nn2c(=O)c3ccc(C(=O)N4CCC(C)CC4)cc3nc2s1 | 23µM | 18µM | . | . | . | .
CCOC(=O)c1cnc2c(C)cc(Cl)cc2c1NCCCN1CCOCC1 | . | ? | -73.2 | . | / | /
COc1ccc(NC(=O)C2CCCN(c3ccc4nncn4n3)C2)cc1Cl (stereo unspecified) | / | / | / | . | / | /
Cc1cccc(OCC(=O)N(Cc2cccc(Cl)c2)Cc2ccco2)c1C | 6.5µM | . | / | . | / | /
COc1ccc(C2C(C#N)=C(N)Oc3cc(C)n(Cc4ccc5c(c4)OCO5)c(=O)c32)cc1 (stereo unspecified) | / | / | / | . | / | /
O=c1[nH]c(CSc2nnc(-c3ccccc3)n2C2CCCCC2)nc2ccccc12 | ? | 20.6µM | . | . | . | .
CCSc1nnc(NC(=O)CSc2nccn2-c2cc(C)cc(C)c2)s1 | . | . | . | . | 14µM | ?
COc1ccc(C2C(C(=O)Nc3ccccc3OC)=C(C)Nc3c(C(=O)Nc4ccccc4)cnn32)c(OC)c1 (stereo unspecified) | 21µM | ? | / | . | / | /
Cc1cc2oc(C(=O)NCC(c3cccs3)N3CCCCCC3)cc(=O)c2cc1C (stereo unspecified) | / | / | / | . | / | /
O=C(Nc1cccc(-c2cn3ccccc3n2)c1)c1ccccc1 | ? | ? | -68 | . | . | .
c1ccc(CCn2nnnc2C(c2cccnc2)N2CCN(c3ccccc3)CC2)cc1 (stereo unspecified) | 13µM | 11.2µM | . | . | ? | .
Cc1nnc(N2CCCC(C(=O)Nc3ccccc3C(F)(F)F)C2)c2nn(-c3ccccc3)c(C)c12 (stereo unspecified) | 18µM | 18µM | / | . | / | /
CCCCn1c(C)c(C)c(S(=O)(=O)c2ccc(OC)cc2)c1NC(=O)c1ccco1 | / | / | / | . | / | /
CC1(C(=O)NCc2cccc(C(F)(F)F)c2)CCN1Cc1ccc(-c2ccccc2)o1 (stereo unspecified) | ? | ? | . | . | / | /
Cc1csc(NC(=O)C2CCN(S(=O)(=O)c3ccccc3F)CC2)n1 | ? | 26µM | . | . | . | .
CCOc1ccc2oc(C(=O)N3CCN(CC(=O)Nc4ccc(F)cc4)CC3)c(C)c2c1 | / | / | / | . | / | /
C/C(=N\O)C(=O)C(CN1CCCCC1)CN1CCCCC1 | 2.9µM | 2.6µM | . | . | . | .
CCCn1c(NC(=O)c2ccc(C)cc2)nc2ccccc21 | ? | 26µM | . | . | 2.2µM | 0.63µM
CN(C)c1ccc(Nc2nc(-c3ccc([N+](=O)[O-])cc3)nc3ccccc23)cc1 | / | / | / | . | / | /
O=C(CCCN1C(=O)/C(=C\c2cccs2)SC1=S)Nc1ccccn1 | ? | 16.4µM | . | . | ? | ?
CN1/C(=C\C(=O)COC(=O)c2ccc(O)c(O)c2)C(C)(C)c2ccccc21 | 6.5µM | 6.5µM | . | . | ? | ?
COc1cccc(NC(=O)C(Sc2nnc(-c3ccco3)n2C)c2ccccc2)c1 (stereo unspecified) | / | / | / | . | / | /
SMILES | TDP1 cell CPT | DT40 TDP1 no CPT | IL-1B inflam inh | LDHA inh | RORgamma inh | Gal4-VP16 FLuc
CCOC(=O)N1CCC(NC(=O)c2cc3c(-c4cccc(OC)c4)nn(C)c3s2)CC1 | 23µM | ? | . | . | . | ?
O=C(NCCc1ccc(F)cc1)c1cc([N+](=O)[O-])ccc1N1CCOCC1 | . | . | . | . | / | /
Cc1cc(-c2ccccc2)nc(N(C)NC(=O)c2ccc(Cl)cc2)c1S(C)(=O)=O | 15µM | 21µM | . | . | . | .
O=S(=O)(Nc1nc2ccccc2nc1Nc1ccccc1)c1cccc2nsnc12 | / | / | / | . | / | /
Cc1ccc(S(=O)(=O)CCC(=O)Nc2nc(-c3cccnc3)cs2)cc1 | 14.6µM | ? | . | . | . | .
Cc1cccc(C(=O)Nc2nonc2-c2ccc(Cl)cc2)c1 | / | / | / | . | / | /
O=C(CN1CCOCC1)Nc1nc2ccc([N+](=O)[O-])cc2s1 | . | . | . | . | . | .
CCOc1cccc(CN2CCCC(N3CCN(c4cccc(Cl)c4)CC3)C2)c1O (stereo unspecified) | . | ? | -72.0 | . | . | .
COc1ccc(/C(C)=N/NC(=S)NCCc2ccccc2)cc1 | ? | ? | . | . | 0.28µM | 1.1µM
COc1ccccc1C(=O)NC(CCSC)C(=O)N1CCC(Cc2ccccc2)CC1 (stereo unspecified) | 15µM | 18µM | -60 | . | / | /
O=C(O)c1ccc(F)c(S(=O)(=O)N2CCCCC2)c1 | / | / | / | . | / | /
O=C(O)c1cc(=O)c2ccccc2[nH]1 | 0.058µM! | . | . | . | . | .
CCCCn1c(-c2cccc(Br)c2)nc2cc3[nH]c(=O)c(C(C)C)nc3cc21 | 18.4µM | 25.9µM | -51.6 | . | . | .
CCOc1ccc2c(c1)c1nnc(SCC(=O)N3CCCCC3C)nc1n2C (stereo unspecified) | 23µM | 23µM | . | . | . | .
O=S(=O)(c1ccc(-c2csc(NC3CCCC3)n2)cc1)N1CCCC1 | / | / | / | . | / | /
N#Cc1ccccc1COC(=O)c1ccc(Cl)cc1F | / | / | / | . | / | /
COc1ccc(C(=O)NC(=S)N2CCN(C)CC2)cc1Br | . | . | . | . | 0.447µM | 2.82µM
CCCOc1ccc(CNC(=O)c2ccc3c(c2)N(Cc2ccccc2)CCS3)cc1 | ? | 18µM | / | . | / | /
COc1ccc(Cn2c(-c3ccc(OC)cc3)n[nH]c2=S)cc1 | . | . | . | . | 7.9µM | .
Cc1ccccc1-c1nc(CS(=O)(=O)CC(=O)NCc2cccc(Cl)c2)c(C)o1 | 16µM | ? | / | . | / | /
O=[N+]([O-])c1ccccc1SN(Cc1ccccc1)c1ccccn1 | ? | 15µM | ? | . | . | .
Cc1cccc(N(C)c2nc3ccccc3c3nnc(C)n23)c1 | ? | 29µM | / | . | / | /
COc1ccc(-c2oc3cccnc3c2C#CCO)cc1 | ? | ? | . | . | ? | .
Nc1ncnc(Nc2ccccn2)c1[N+](=O)[O-] | . | 23µM | . | . | . | .
CCOc1ccc(Cl)cc1S(=O)(=O)NCc1ccccn1 | . | . | . | . | ? | ?
CCN(C(=O)C(C)S(=O)(=O)Cc1ccccc1Cl)c1ccccc1 (stereo unspecified) | / | / | / | . | / | /
CC(O)(c1ccccc1)c1nc(-c2ccc(F)c(Cl)c2)cs1 (stereo unspecified) | ? | ? | . | . | / | /
COc1ccccc1N(CC(=O)Nc1ccccc1C(F)(F)F)S(=O)(=O)c1cccs1 | ? | ? | . | . | / | /
COc1ccc(Nc2ncnc3c2c(-c2ccccc2)cn3-c2ccc(C)c(Cl)c2)cc1OC | . | . | / | . | / | /
Cc1cccc(C)c1NC(=S)N/N=C/c1ccc(OCCC(C)C)cc1 | 9.2µM | 7.31µM | ? | . | 1.58µM | 2.82µM

Compound activity as filed in PubChem BioAssay.
